# Reference: PubChem BioAssay (NCI)
# Where “and” joins values, the source holds several entries; their conditions need not be identical. Identical values can stand only once. Compounds without any hit were thinned out: in the full panel of roughly 79,000, 15% have a hit. Some compounds were tested as several samples or in several runs, with calls that do not always agree. Calls of active or inactive are those of the source. Rule as the data show it: active = growth inhibition above about 70%; inactive = the rest.
# What was measured:
# [1] = NCI Yeast Anticancer Drug Screen. Data for the wt1 strain (AID 149);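 also: 0% = growth of vehicle-treated wt1 cultures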; settings: S. cerevisiae wt1 strain (SPY 50644) growth inhibition, stronger effect = higher value
# Summary of the method: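 Readout: yeast growth inhibition, normalised to vehicle controls, in the wt1 strain exposed to test compounds.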
# [2] = NCI Yeast Anticancer Drug Screen. Data for the rad50EPP+ strain (AID 151);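 also: 0% = growth of vehicle-treated control cultures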; settings: S. cerevisiae rad50 mutant strain, stronger effect = higher value
# Summary of the method: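 Growth inhibition read against vehicle controls in rad50EPP+ yeast, a strain altered in DNA damage repair, after compound exposure.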
# [3] = NCI Yeast Anticancer Drug Screen. Data for the rad50 strain (AID 155);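 also: 0% = growth of vehicle-only cultures of the same strain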; settings: S. cerevisiae rad50 strain growth inhibition, stronger effect = higher value
# Summary of the method: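 Compounds were tested on a yeast strain with an engineered DNA damage repair alteration; the reported value is growth inhibition normalised to vehicle treatment.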
# [4] = NCI Yeast Anticancer Drug Screen. Data for the mec2-1 strain (AID 157); settings: S. cerevisiae mec2-1 strain, stronger effect = higher value
# Summary of the method: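 Yeast mec2-1 mutant treated with compound. Readout: growth inhibition vs vehicle controls.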
# [5] = NCI Yeast Anticancer Drug Screen. Data for the rad14 strain (AID 159);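 also: 0% = growth of vehicle-treated control cultures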; settings: S. cerevisiae rad14 strain growth inhibition, stronger effect = higher value
# Summary of the method: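 Compound-treated yeast with a defined DNA-repair lesion; growth inhibition normalised to vehicle-treated cultures.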
# [6] = NCI Yeast Anticancer Drug Screen. Data for the sgs1 mgt1 strain (AID 161);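 also: 0% = growth of cultures given vehicle only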; settings: S. cerevisiae sgs1 mgt1 strain, stronger effect = higher value
# Summary of the method: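 Genetically altered yeast, compound exposure, growth inhibition relative to vehicle.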
# [7] = NCI Yeast Anticancer Drug Screen. Data for the CLN2oe strain (AID 163);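 also: 0% = growth of vehicle-only control cultures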; settings: S. cerevisiae CLN2oe strain, stronger effect = higher value
# Summary of the method: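 Read-out: yeast growth inhibition, expressed relative to vehicle-only controls. The strain bears an engineered cell-cycle alteration.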
# [8] = NCI Yeast Anticancer Drug Screen. Data for the cln2 rad14 strain (AID 165);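 also: 0% = growth equal to vehicle treated cultures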; settings: S. cerevisiae cln2 rad14 strain, stronger effect = higher value
# Summary of the method: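 cln2 rad14 yeast strain; compound exposure; growth inhibition read vs vehicle controls.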
# [9] = NCI Yeast Anticancer Drug Screen. Data for the bub3 strain (AID 167); settings: S. cerevisiae bub3 mutant strain, stronger effect = higher value
# Summary of the method: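 Growth of a checkpoint-deficient yeast mutant is measured after compound exposure. Values represent inhibition relative to vehicle.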
# [10] = NCI Yeast Anticancer Drug Screen. Data for the wt2 strain (AID 169);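 also: 0% = growth of vehicle-treated yeast cultures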; settings: S. cerevisiae wt2 strain growth inhibition, stronger effect = higher value
# Summary of the method: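 Read-out: growth inhibition versus vehicle-treated control cultures after compound exposure of the yeast strain.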
# [11] = NCI Yeast Anticancer Drug Screen. Data for the mlh1 strain (AID 171);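 also: 0% = growth of vehicle-treated control cultures of the same strain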; settings: S. cerevisiae mlh1 strain growth inhibition, stronger effect = higher value
# Summary of the method: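 Read-out: growth inhibition versus vehicle controls. Strain: engineered yeast with a defined DNA repair or cell cycle defect, compound-treated.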
# [12] = NCI Yeast Anticancer Drug Screen. Data for the sgs1 strain (AID 173);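 also: 0% = growth of vehicle-only control cultures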; settings: S. cerevisiae sgs1 mutant, stronger effect = higher value
# Summary of the method: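 Read-out: yeast growth inhibition relative to vehicle controls, following compound exposure of a strain with a defined DNA repair/cell cycle alteration.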
# [13] = NCI Yeast Anticancer Drug Screen. Data for the mlh1 rad18 strain (AID 175); settings: S. cerevisiae mlh1 rad18 strain growth inhibition, stronger effect = higher value
# Summary of the method: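 Yeast w/ defined DNA-repair lesions; compound exposure; growth vs vehicle controls → % inhibition.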
# [14] = NCI Yeast Anticancer Drug Screen. Data for the rad18 strain (AID 177); settings: S. cerevisiae rad18 mutant growth inhibition, stronger effect = higher value
# Summary of the method: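 Readout: growth inhibition vs vehicle controls. Cells: genetically altered yeast strain, DNA repair defect.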
# [15] = NCI Yeast Anticancer Drug Screen. Data for the mgt1 strain (AID 153); settings: S. cerevisiae mgt1 mutant growth inhibition, stronger effect = higher value
# Summary of the method: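 mgt1 yeast grown with test compound; read-out is growth inhibition versus vehicle-treated cultures.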
# [16] = at 5.0 µM (retest, dose inferred, filed as 0.5)
# [17] = at 50.0 µM (retest, dose inferred, filed as 5.0)
structure (smiles),measurement,setting,value
Cc1cc(NC(=S)SCc2ccc(Cl)cc2)ccc1Cl,growth inhibition,[1]; at 1.2 µM,11% (inactive)
same,growth inhibition,[1]; at 3.7 µM,24% (inactive)
same,growth inhibition,[1]; at 11.0 µM,63% (inactive)
same,growth inhibition,[1]; at 33.0 µM,98% (active)
same,growth inhibition,[1]; at 100.0 µM,98% (active)
same,growth inhibition,[2]; at 1.2 µM,3% (inactive)
same,growth inhibition,[2]; at 3.7 µM,29% (inactive)
same,growth inhibition,[2]; at 11.0 µM,92% (active)
same,growth inhibition,[2]; at 33.0 µM,99% (active)
same,growth inhibition,[2]; at 100.0 µM,99% (active)
same,growth inhibition,[3]; at 1.2 µM,12% (inactive)
same,growth inhibition,[3]; at 3.7 µM,10% (inactive)
same,growth inhibition,[3]; [16],24% (inactive)
same,growth inhibition,[3]; at 11.0 µM,44% (inactive)
same,growth inhibition,[3]; at 33.0 µM,97% (active)
same,growth inhibition,[3]; [17],96% (active)
same,growth inhibition,[3]; at 50.0 µM,90.5% (active)
same,growth inhibition,[3]; at 100.0 µM,95% (active)
same,growth inhibition,[4]; at 1.2 µM,-3% (inactive)
same,growth inhibition,[4]; at 3.7 µM,6% (inactive)
same,growth inhibition,[4]; [16],0% (inactive)
same,growth inhibition,[4]; at 11.0 µM,29% (inactive)
same,growth inhibition,[4]; at 33.0 µM,98% (active)
same,growth inhibition,[4]; [17],97% (active)
same,growth inhibition,[4]; at 50.0 µM,92.5% (active)
same,growth inhibition,[4]; at 100.0 µM,98% (active)
same,growth inhibition,[5]; at 1.2 µM,-4% (inactive)
same,growth inhibition,[5]; at 3.7 µM,22% (inactive)
same,growth inhibition,[5]; at 11.0 µM,46% (inactive)
same,growth inhibition,[5]; at 33.0 µM,99% (active)
same,growth inhibition,[5]; at 100.0 µM,98% (active)
same,growth inhibition,[6]; [16],43% (inactive)
same,growth inhibition,[6]; [17],98% (active)
same,growth inhibition,[6]; at 50.0 µM,91.8% (active)
same,growth inhibition,[7]; at 1.2 µM,-3% (inactive)
same,growth inhibition,[7]; at 3.7 µM,15% (inactive)
same,growth inhibition,[7]; at 11.0 µM,44% (inactive)
same,growth inhibition,[7]; at 33.0 µM,98% (active)
same,growth inhibition,[7]; at 100.0 µM,98% (active)
same,growth inhibition,[8]; [16],29% (inactive)
same,growth inhibition,[8]; [17],95% (active)
same,growth inhibition,[8]; at 50.0 µM,90.5% (active)
same,growth inhibition,[9]; at 1.2 µM,-4% (inactive)
same,growth inhibition,[9]; at 3.7 µM,-8% (inactive)
same,growth inhibition,[9]; [16],48% (inactive)
same,growth inhibition,[9]; at 11.0 µM,49% (inactive)
same,growth inhibition,[9]; at 33.0 µM,99% (active)
same,growth inhibition,[9]; [17],98% (active)
same,growth inhibition,[9]; at 50.0 µM,91.6% (active)
same,growth inhibition,[9]; at 100.0 µM,98% (active)
same,growth inhibition,[10]; at 1.2 µM,-5% (inactive)
same,growth inhibition,[10]; at 3.7 µM,20% (inactive)
same,growth inhibition,[10]; at 11.0 µM,56% (inactive)
same,growth inhibition,[10]; at 33.0 µM,98% (active)
same,growth inhibition,[10]; at 100.0 µM,99% (active)
same,growth inhibition,[11]; at 1.2 µM,-17% (inactive)
same,growth inhibition,[11]; at 3.7 µM,-8% (inactive)
same,growth inhibition,[11]; at 11.0 µM,27% (inactive)
same,growth inhibition,[11]; at 33.0 µM,98% (active)
same,growth inhibition,[11]; at 100.0 µM,98% (active)
same,growth inhibition,[12]; at 1.2 µM,-9% (inactive)
same,growth inhibition,[12]; at 3.7 µM,-22% (inactive)
same,growth inhibition,[12]; at 11.0 µM,38% (inactive)
same,growth inhibition,[12]; at 33.0 µM,98% (active)
same,growth inhibition,[12]; at 100.0 µM,98% (active)
same,growth inhibition,[13]; [16],11% (inactive)
same,growth inhibition,[13]; [17],96% (active)
same,growth inhibition,[13]; at 50.0 µM,90.6% (active)
same,growth inhibition,[14]; at 1.2 µM,13% (inactive)
same,growth inhibition,[14]; at 3.7 µM,35% (inactive)
same,growth inhibition,[14]; at 11.0 µM,69% (inactive)
same,growth inhibition,[14]; at 33.0 µM,98% (active)
same,growth inhibition,[14]; at 100.0 µM,96% (active)
COc1ccc2[nH]c3c(C)c4cc[n+](C)cc4c(C)c3c2c1,growth inhibition,[1]; at 1.2 µM,18% (inactive) and 15% (inactive)
same,growth inhibition,[1]; at 3.7 µM,45% (inactive) and 16% (inactive)
same,growth inhibition,[1]; at 11.0 µM,45% (inactive) and 26% (inactive)
same,growth inhibition,[1]; at 33.0 µM,43% (inactive) and 41% (inactive)
same,growth inhibition,[1]; at 100.0 µM,43% (inactive) and 63% (inactive)
same,growth inhibition,[2]; at 1.2 µM,39% (inactive) and 24% (inactive)
same,growth inhibition,[2]; at 3.7 µM,64% (inactive) and 62% (inactive)
same,growth inhibition,[2]; at 11.0 µM,70% (active) and 73% (active)
same,growth inhibition,[2]; at 33.0 µM,73% (active) and 82% (active)
same,growth inhibition,[2]; at 100.0 µM,87% (active) and 89% (active)
same,growth inhibition,[15]; at 1.2 µM,15% (inactive) and 2% (inactive)
same,growth inhibition,[15]; at 3.7 µM,28% (inactive) and 12% (inactive)
same,growth inhibition,[15]; at 11.0 µM,26% (inactive) and 24% (inactive)
same,growth inhibition,[15]; at 33.0 µM,38% (inactive) and 29% (inactive)
same,growth inhibition,[15]; at 100.0 µM,39% (inactive) and 55% (inactive)
same,growth inhibition,[3]; at 1.2 µM,22% (inactive) and 7% (inactive)
same,growth inhibition,[3]; at 3.7 µM,35% (inactive) and 34% (inactive)
same,growth inhibition,[3]; [16],29% (inactive) and 31% (inactive)
same,growth inhibition,[3]; at 11.0 µM,60% (inactive)
same,growth inhibition,[3]; at 33.0 µM,78% (active) and 88% (active)
same,growth inhibition,[3]; [17],85% (active) and 82% (active)
same,growth inhibition,[3]; at 50.0 µM,31.6% (inactive) and 64.8% (inactive)
same,growth inhibition,[3]; at 100.0 µM,92% (active) and 94% (active)
same,growth inhibition,[5]; at 1.2 µM,0% (inactive) and 6% (inactive)
same,growth inhibition,[5]; at 3.7 µM,17% (inactive) and 15% (inactive)
same,growth inhibition,[5]; at 11.0 µM,25% (inactive)
same,growth inhibition,[5]; at 33.0 µM,27% (inactive) and 40% (inactive)
same,growth inhibition,[5]; at 100.0 µM,36% (inactive) and 61% (inactive)
same,growth inhibition,[6]; [16],18% (inactive) and 28% (inactive)
same,growth inhibition,[6]; [17],41% (inactive) and 52% (inactive)
same,growth inhibition,[6]; at 50.0 µM,45.8% (inactive) and 36.4% (inactive)
same,growth inhibition,[7]; at 1.2 µM,45% (inactive) and -9% (inactive)
same,growth inhibition,[7]; at 3.7 µM,45% (inactive) and 0% (inactive)
same,growth inhibition,[7]; at 11.0 µM,55% (inactive) and -5% (inactive)
same,growth inhibition,[7]; at 33.0 µM,50% (inactive) and 20% (inactive)
same,growth inhibition,[7]; at 100.0 µM,40% (inactive) and 66% (inactive)
same,growth inhibition,[9]; at 1.2 µM,18% (inactive) and 8% (inactive)
same,growth inhibition,[9]; at 3.7 µM,30% (inactive) and 22% (inactive)
same,growth inhibition,[9]; [16],19% (inactive) and 2% (inactive)
same,growth inhibition,[9]; at 11.0 µM,28% (inactive) and 23% (inactive)
same,growth inhibition,[9]; at 33.0 µM,33% (inactive) and 32% (inactive)
same,growth inhibition,[9]; [17],50% (inactive) and 20% (inactive)
same,growth inhibition,[9]; at 50.0 µM,22.9% (inactive) and 34.1% (inactive)
same,growth inhibition,[9]; at 100.0 µM,30% (inactive) and 79% (active)
same,growth inhibition,[10]; at 1.2 µM,-13% (inactive) and -31% (inactive)
same,growth inhibition,[10]; at 3.7 µM,-14% (inactive) and -11% (inactive)
same,growth inhibition,[10]; at 11.0 µM,-15% (inactive) and -11% (inactive)
same,growth inhibition,[10]; at 33.0 µM,-13% (inactive) and 14% (inactive)
same,growth inhibition,[10]; at 100.0 µM,11% (inactive) and 73% (active)
same,growth inhibition,[11]; at 1.2 µM,34% (inactive) and 19% (inactive)
same,growth inhibition,[11]; at 3.7 µM,34% (inactive) and 35% (inactive)
same,growth inhibition,[11]; at 11.0 µM,41% (inactive)
same,growth inhibition,[11]; at 33.0 µM,56% (inactive)
same,growth inhibition,[11]; at 100.0 µM,46% (inactive) and 77% (active)
same,growth inhibition,[12]; at 1.2 µM,18% (inactive) and 25% (inactive)
same,growth inhibition,[12]; at 3.7 µM,32% (inactive) and 39% (inactive)
same,growth inhibition,[12]; at 11.0 µM,51% (inactive) and 42% (inactive)
same,growth inhibition,[12]; at 33.0 µM,42% (inactive) and 52% (inactive)
same,growth inhibition,[12]; at 100.0 µM,50% (inactive) and 82% (active)
same,growth inhibition,[13]; [16],23% (inactive) and 19% (inactive)
